Screening results deposited in PubChem BioAssay by National Center for Advancing Translational Sciences (NCATS).
HT1080 IDH1KD tx: toxicity to HT-1080 IDH1 knockdown cells (counter line) | HT-1080 IDH1 knockdown viability, ATP luminescence, 48 h | Potency, µM (series often up to 46.1 µM), for inactives: at the top dose activity, negative = toxicity, hits mostly cytotoxic | 2% of 360,000 active | AID 686971;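 also: 0% = DMSO wells and -100% = cell-free medium wells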
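Cytotoxicity counter-line: IDH1KD HT-1080, 48 h, CellTiter-Glo. Curves classed by r2, magnitude and activity.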
KB-V1 cytotox: kills drug-selected multidrug resistant KB-V1 cells. KB-V1 MDR cells viability, CellTiter-Glo, 72 h. Potency, µM (highest dose often 46.1 µM), actives largely listed as cytotoxic. 3.4% of 400,000 active. AID 1347076; also: % is scaled to controls: 0 for no effect and ±100 for the full control effect; nearly all actives have a fitted effect of over 60% in size
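Drug-selected KB-V1 cells, grown in DMEM lacking phenol red with 10% FBS, receive compound titrations; after three days at 37 degrees C, surviving cell ATP is quantified by CellTiter-Glo luminescence and responses normalized and curve-fitted.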
ATXN2 expr inh: reduces ATXN2 reporter expression in HEK-293 cells. 0.72% of 360,000 active. HEK-293 ATXN2-luciferase reporter, luminescence, 24 h. Potency, µM (highest dose often 57 µM), inactives show at the top dose activity change, negative = inhibition, most hits filed as inhibitors; also: % is scaled to controls: 0 for no effect and ±100 for the full control effect; nearly all actives have a fitted effect of over 55% in size
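qHTS (up to 57 uM final) was run with 24 h compound exposure of reporter cells at 37 °C. Each well was multiplexed: SteadyGlo luminescence measured ATXN2-luciferase expression after a fluorogenic Gly-Phe-AFC viability readout (25 uM final).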
S2 tox: reduces viability in counter-screen for ATXN expression inhibitors; 0.49% of 400,000 active; S2 cells (HEK-293 line with an ATXN2-luciferase reporter) viability, CellTiter-Fluor protease fluorescence, 24 h; AID 651635; Potency, µM (series often up to 56.7 µM), actives largely listed as cytotoxic; also: nearly all actives have a fitted effect of over 40% in size
KB-3-1 cytotox: KB-3-1 parental cell cytotoxicity. AID 1347075. KB-3-1 viability, CellTiter-Glo ATP luminescence, 72 h. 1.4% of 400,000 active. Potency, µM (highest dose often 46.1 µM), actives largely listed as cytotoxic; also: % is scaled to controls: 0 for no effect and ±100 for the full control effect; nearly all actives have a fitted effect of over 60% in size
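Parental KB-3-1 adenocarcinoma cells in phenol-red-free DMEM with 10% FBS were pin-treated with compounds at several concentrations, incubated 72 h at 37 °C, and viability read by CellTiter-Glo luminescence; concentration-effect curves were fitted after normalization.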
HT1080NT lethal: kills 2HG-producing HT-1080-NT fibrosarcoma cells; 1.6% of 360,000 active; Potency, µM (doses to about 46.1 µM), without a hit: top-dose activity, negative = less viability, usual class: cytotoxic; AID 686970; HT-1080-NT fibrosarcoma viability, CellTiter-Glo ATP luminescence, 48 h;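 also: NT is the 2HG producing partner of a matched IDH1 knockdown line; 0% = DMSO-treated cells and -100% = media-only wells without cells; nearly all actives have a fitted effect of over 55% in size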
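Compounds were tested in concentration-response format on HT-1080-NT cells for 48 hours at 37 degrees C. Cell viability came from CellTiter-Glo luminescence; curves were classified by r2, response magnitude and activity.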
Starred values were filed as active, the others as inactive; i = inactive; u = inconclusive; x = no result shown. Sampled rows, rich in hits. Any-hit rate of the full collection: about 6.2%. Calls follow the shape of the dose curve; as a rule, active = well fitted curve in the direction sought with a large enough effect; inconclusive = small, poorly fitted or top-dose-only effect, or another doubt; inactive = no such curve, though single readings can be large; an effect the other way counts as inactive or inconclusive. Potency is read from the fitted curve at half-maximal effect.

SMILES	HT1080 IDH1KD tx	KB-V1 cytotox	ATXN2 expr inh	S2 tox	KB-3-1 cytotox	HT1080NT lethal
COc1cccc(CNC(=O)C2CCN(S(=O)(=O)c3ccc(C)cc3)CC2)c1	9%	i	14%	i	i	18%
Cc1nc2c(-c3ccc(F)cc3)cnn2c(N)c1-c1ccc(F)cc1	0%	u	106%	i	i	3%
COCc1cc(=O)[nH]c(/N=C(\N)Nc2ccc(Oc3ccccc3)cc2)n1	3%	18µM*	3%	u	i	-15%
Cc1ccsc1/C=N\NC(=O)c1n[nH]c2c1CCC2	7.3µM*	4.6µM*	u	i	3.3µM*	6.5µM*
CCCCN1C(=O)C(O)(CC(=O)c2ccco2)c2cc(Br)ccc21 (centres undefined)	u	i	-12%	u	15µM*	u
CCc1nc2c(C#N)c(-c3ccc(Cl)cc3)ccn2n1	4%	u	1%	i	u	4%
CC(C)Cn1c(CN(C)Cc2ccccc2)nc2c1c(=O)n(C)c(=O)n2C	-5%	i	-13%	u	i	-1%
Cc1ccc(Nc2c(-c3ccncc3)nc3ccc(C)cn23)cc1	x	i	-5%	u	i	x
CCOC(=O)Cc1ccc(NS(=O)(=O)c2ccc(SC)cc2)cc1	-13%	i	-4%	i	i	1%
Fc1cc2[nH]c(=S)[nH]c2cc1Cl	1%	3.7µM*	3%	i	8.2µM*	-1%
COc1ccc2[nH]c(C(=O)N/N=C/c3ccc(OC)c(O)c3)cc2c1	1.2µM*	9.2µM*	35%	i	6.5µM*	0.58µM*
ClCc1nc2ccccc2c2ccccc12	18µM*	u	0%	u	u	5.8µM*
COC(=O)C1CCN(Cc2ccc3c(c2)CN(C(=O)c2sc(C)nc2C)CCO3)CC1	x	x	x	i	x	x
CSc1ccc(-c2nc3c(C)cccn3c2Nc2ccc3c(c2)OCCO3)cc1	x	i	-10%	u	i	x
CCCN1C2CCCC1CC(NC(=S)Nc1cccc(C)c1C)C2 (centres undefined)	-8%	i	x	i	i	-13%
COc1cc(NC(=O)c2sc3nc(C)nc(N4CCOCC4)c3c2C)cc(OC)c1OC	-24%	23µM*	-1%	i	i	-12%
Cc1cccc(S(=O)(=O)Nc2ccc(-c3cn4ccccc4n3)cc2)c1	3%	23µM*	6%	i	i	5%
CC(=O)NC(c1ccc(N(C)C)cc1)c1cc(Cl)c2cccnc2c1O (centres undefined)	u	u	x	i	3.3µM*	u
COc1cccc(N(C)C(=S)Oc2ccc3c(c2)CCCC3)n1	x	x	-24%	i	x	x
O=C(NCCCc1ccccc1)c1cnc2n(c1=O)CCS2	-5%	15µM*	60%	i	i	1%
COc1ccc(-c2ccc(C(=O)NCC3Cc4cccc(-c5nc(C)cnc5C)c4O3)o2)cc1 (centres undefined)	x	x	x	i	x	x
Cc1sc2nc(CSc3ccccc3)nc(N3CCC(C(N)=O)CC3)c2c1C	7%	u	x	u	i	0%
CCC(c1nnnn1-c1ccc2c(c1)OCCO2)N1CCN(c2ccc(OC)cc2)CC1 (centres undefined)	-29%	16µM*	-17%	i	u	-2%
CCOC(=O)c1sc2ccc(S(=O)(=O)N3CCOCC3)cc2c1N	1%	i	-1%	i	i	1%
Cc1ccc(NC(=O)N2CCN(C(=O)c3ccco3)CC2)cc1Cl	0%	u	6%	i	i	0%
SMILES	HT1080 IDH1KD tx	KB-V1 cytotox	ATXN2 expr inh	S2 tox	KB-3-1 cytotox	HT1080NT lethal
Cc1noc(C)c1CSCC(=O)Nc1cc(C(F)(F)F)ccc1N1CCOCC1	-1%	3.7µM*	4%	i	i	-3%
CCOCCCNC(=O)/C(C#N)=C/c1ccc([N+](=O)[O-])o1	7.3µM*	i	u	19µM*	i	u
COc1ccc(-c2noc(Cn3cc(S(=O)(=O)N4CCCC4)ccc3=O)n2)cc1	3%	5.8µM*	-7%	i	i	1%
COc1ccc(/C=N/N(Cc2ccccc2)c2ccccc2)cc1O	23µM*	u	14%	i	i	15µM*
CC1CCN(S(=O)(=O)c2ccc3c(c2)c(=O)c(C(=O)NC(C)c2ccccc2)cn3C)CC1 (centres undefined)	x	i	7%	i	i	x
Cc1ccc(OCc2ccc(C(=O)N3CCOCC3)cc2)cc1C	-3%	18µM*	5%	i	i	u
N/C(=C\C(=O)c1cc(Cl)ccc1O)C(Cl)(Cl)Cl	13µM*	7.3µM*	20µM*	u	u	8.2µM*
Cn1c(SCc2cccnc2)nc2c(c1=O)SCC2	-4%	u	-11%	i	i	-3%
O=C(N/N=C/c1ccc[nH]1)c1ccc(COc2cccc3cccnc23)cc1	5.2µM*	i	7.5µM*	u	2.3µM*	u
CCOc1cc(N2CCOCC2)c(OCC)cc1NC(=O)Cc1ccc(OC)c(OC)c1	1%	5.8µM*	-7%	i	u	-1%
CC(C)c1c(C(=O)N(C)C2CCN(C)CC2)cnn1-c1nccc(-c2ccco2)n1	x	x	x	i	x	x
O=C(CSc1nc2nc(-c3cccs3)cc(C(F)(F)F)c2c(=O)[nH]1)Nc1ccc(F)c(F)c1	u	u	u	i	15µM*	u
Nc1ccc(CC(N)c2csc(Nc3nncc4ccccc34)n2)cc1 (centres undefined)	-25%	23µM*	-24%	i	u	u
CCc1ccc2c(c1)[C@H]1OCC[C@H]1[C@@H](c1cccs1)N2	3.7µM*	u	-1%	i	13µM*	4.1µM*
COc1ccc(C(=O)N2CCOc3ccc(CN4CCN(c5ccccn5)CC4)cc3C2)o1	x	x	x	i	x	x
CCn1c(=O)c2cc(C(=O)N(C)c3cc(C)ccc3OC)sc2c2ccccc21	-2%	23µM*	x	u	i	-7%
COc1cccc2c1-c1c(O)cccc1C2=O	1%	i	x	i	i	9%
CCOc1ccc(-c2nc(N)ncc2Oc2cccc(OC)c2)c(O)c1	u	u	-4%	i	u	-25%
Cc1sc2ncn(CC(=O)Nc3cccc(C(F)(F)F)c3)c(=O)c2c1S(=O)(=O)N1CCC(C)CC1	x	i	10%	i	i	x
